Results: PubChem BioAssay
The source made the active and inactive calls.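 Rule for the calls, unless noted: active = visual image review flags a hit and inhibition of aggregation exceeds 20%; inconclusive = visual hit but inhibition at or below 20%; inactive = no hit on visual image review.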

Legend:
[1] = inhibitors of TNFa-induced NFkB p65 translocation, primary screen, imaging, HUVEC, MLSMR starter and 10KST1 sets (AID 438;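 active = inhibition above 20% together with a positive visual image hit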;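 note: compound added about 3h40 before a 20 min TNFalpha stimulation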;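 for inhibition: signal is the nuclear over cytoplasmic p65 intensity ratio per well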); conditions: HUVEC TNFa-induced p65 nuclear translocation; cell count: measured here: nuclei count (cytotoxicity indicator), at 2.08 µM; inhibition: at 2 µM, stronger effect = higher value, 0% TNFa-plus-vehicle, 100% no-TNFa wells
[2] = inhibitors of mutant huntingtin aggregation, primary screen, imaging, exon1htt(103Q)mCFP cells, high-content imaging (AID 483); conditions: exon1htt(103Q)mCFP cell line, aggregate imaging, at 2 µM; inhibition of aggregation: stronger effect = higher value; nuclei count: measured here: cell count, toxicity;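 note: compound exposure lasted 3 days before fixation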;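 for nuclei count: percent of the per-plate median nuclei count of sample wells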
[3] = inhibitors of E-selectin induction by TNFa, primary screen, imaging, HUVEC, immunofluorescence, MLSMR starter and 10KST1 sets (AID 487;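 active = visually confirmed hit in the image check and inhibition above 20%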;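 for inhibition: signal is fraction of cell area covered by stained E-selectin grains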;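 for nuclei count: 100% = median nuclei count of all wells on the same plate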); conditions: HUVEC TNFalpha-induced E-selectin immunofluorescence imaging, at 2 µM; inhibition: stronger effect = higher value; nuclei count: measured here: cell number, toxicity
[4] = target: Voltage-gated potassium channel subunit beta-2 (Rattus norvegicus) (UniProt P62483); assay: KvBeta enzyme negative modulators, primary screen, biochemical, NADPH fluorescence (AID 622;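 active = fluorescence slope higher than the sample average by over 3 SD, cut at about -0.22 in these data, passing the limit was not always enough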;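 note: slope of raw intensity against log time taken from 70 to 1610 s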); conditions: recombinant KvBeta, 4-cyanobenzaldehyde reduction, at 10 µM, stronger effect = higher value
[5] = target: Voltage-gated potassium channel subunit beta-2 (Rattus norvegicus) (UniProt P62483); assay: KvBeta positive modulators, primary screen, biochemical, NADPH fluorescence (AID 623;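 active = NADPH fluorescence slope more negative than the mean of all samples by about 3 SD, 99.7% confidence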;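 note: fluorescence intensity change per second fitted from 20 to 320 s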); conditions: Recombinant KvBeta, NADPH fluorescence decrease slope, 10 min; at 10 µM; stronger effect = lower value
[6] = target: Alpha-2C adrenergic receptor (Homo sapiens) (UniProt P18825); assay: modulators of alpha2C/GIRK thallium flux, primary screen, cell-based, HEK293 alpha2C/GIRK1/2 (AID 624;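 active = fluorescence slope after compound addition differing from the mean of all screened samples at 99.7% confidence, in either direction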;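 note: slope of fluorescence ratio to pre-addition baseline per second over 15 to 24 s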); conditions: thallium flux BTC fluorescence, at 10 µM, actives lie on both sides
[7] = inhibitors of Sendai virus-induced IRF3 signaling, primary screen, TLR/RLR signaling modifier project, cell-based, Sendai virus stimulus, luciferase, 10K MLSCN set (AID 602276;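 active = inhibition at or above 50% at 10 µM; inactive = inhibition below 50%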;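 note: firefly luciferase from ISG56 promoter only with Renilla not read in this screen; 0% = Sendai virus plus DMSO and 100% = medium plus DMSO without virus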); conditions: HEK293 RL24 IRF3 luciferase reporter, at 10 µM, stronger effect = higher value
[8] = inhibitors of poly I:C-induced TLR3 signaling, primary screen, cell-based, poly I:C stimulus, luciferase, 10K MLSCN set (AID 602277;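 active = inhibition of the reporter signal at or above 50%; inactive = inhibition below 50%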); conditions: HEK293-TLR3 RL24 IRF3 luciferase reporter, at 10 µM, stronger effect = higher value

Sequence of Voltage-gated potassium channel subunit beta-2 (Rattus norvegicus) (P62483 whole entry, looked up): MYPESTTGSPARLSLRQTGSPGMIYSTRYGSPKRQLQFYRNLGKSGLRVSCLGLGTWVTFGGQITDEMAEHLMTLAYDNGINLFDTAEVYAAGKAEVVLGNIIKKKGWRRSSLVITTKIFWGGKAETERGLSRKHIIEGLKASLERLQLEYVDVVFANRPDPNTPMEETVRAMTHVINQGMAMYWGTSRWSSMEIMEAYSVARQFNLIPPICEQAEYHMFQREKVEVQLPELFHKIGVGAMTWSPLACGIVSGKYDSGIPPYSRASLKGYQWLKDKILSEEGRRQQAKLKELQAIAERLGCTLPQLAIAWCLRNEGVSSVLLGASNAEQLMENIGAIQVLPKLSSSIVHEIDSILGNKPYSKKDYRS
Sequence of Alpha-2C adrenergic receptor (Homo sapiens) (P18825 whole entry, looked up): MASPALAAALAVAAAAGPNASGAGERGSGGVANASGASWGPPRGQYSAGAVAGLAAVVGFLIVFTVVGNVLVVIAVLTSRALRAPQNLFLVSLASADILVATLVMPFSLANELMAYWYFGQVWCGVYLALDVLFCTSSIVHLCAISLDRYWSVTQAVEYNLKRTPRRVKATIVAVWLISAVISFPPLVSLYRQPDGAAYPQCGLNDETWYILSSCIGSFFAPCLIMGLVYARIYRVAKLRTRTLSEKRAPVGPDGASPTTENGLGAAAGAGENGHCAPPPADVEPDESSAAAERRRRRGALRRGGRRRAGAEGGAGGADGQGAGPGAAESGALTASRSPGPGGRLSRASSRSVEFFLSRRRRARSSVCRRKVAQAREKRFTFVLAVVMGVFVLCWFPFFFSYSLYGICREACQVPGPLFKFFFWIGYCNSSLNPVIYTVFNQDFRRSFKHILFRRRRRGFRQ

SMILES	cell count [1]	inhibition [1]	inhibition of aggregation [2]	nuclei count [2] [%]	inhibition [3]	nuclei count [3] [%]	fluorescence slope [4]	NADPH fluorescence slope [5]	slope [6]	inhibition [7]	inhibition [8]
CS(=O)(=O)N(CC(=O)Nc1ccc2c(c1)OCCO2)Cc1ccccc1	348	-4.7% (inactive)	-2.9% (inactive)	107	9.6% (inactive)	105	-0.413 (inactive)	3.7e-05 (inactive)	0.00583 (inactive)	8.2% (inactive)	17.2% (inactive)
c1ccc2c(c1)nc(-c1ccncc1)n1nnnc21	517	-8.5% (inactive)	8.6% (inactive)	104	-111% (inactive)	179	-0.359 (inactive)	-1.7e-05 (inactive)	0.00824 (inactive)	7.9% (inactive)	0.706% (inactive)
COc1ccc(N(CC(=O)N2CCCCC2)S(=O)(=O)c2ccccc2)c(OC)c1	622	-7.8% (inactive)	-4.8% (inactive)	104	-218% (inactive)	132	-0.278 (inactive)	-7.4e-06 (inactive)	0.00613 (inactive)	12% (inactive)	26.9% (inactive)
CN1C(=O)C(O)(CC(=O)c2ccccc2O)c2cc(Br)ccc21 (stereo not drawn)	608	3.4% (inactive)	-2.8% (inactive)	63.4	-59.3% (inactive)	124	-0.439 (inactive)	-6e-05 (inactive)	0.00404 (inactive)	7.07% (inactive)	55.8% (active)
COc1ccc(/C=N/n2cnnc2SCc2ccc(OC)cc2)cc1	378	3.1% (inactive)	1.4% (inactive)	96.9	-27.7% (inactive)	108	-0.348 (inactive)	-4.9e-05 (inactive)	0.00577 (inactive)	6.24% (inactive)	0.256% (inactive)
Cc1nnc(NC(=O)CSc2nnc(-c3ccc(S(=O)(=O)N4CCCC4)cc3)n2C)s1	575	-16.3% (inactive)	14.6% (inactive)	85.9	-21.6% (inactive)	91.4	-0.495 (inactive)	-2.2e-05 (inactive)	0.00452 (inactive)	17.1% (inactive)	17.7% (inactive)
COc1ccc(C2C=C(c3ccccc3)Nc3ncnn32)cc1 (stereo not drawn)	558	-20.9% (inactive)	-12.6% (inactive)	105	-15.1% (inactive)	110	-0.0904 (active)	4.2e-06 (inactive)	0.00603 (inactive)	5.64% (inactive)	-14.5% (inactive)
CCOC(=O)c1c(COC(=O)c2ccco2)nc2ccccc2[n+]1[O-]	570	8.9% (inactive)	8.4% (inactive)	107	-31.9% (inactive)	120	-0.392 (inactive)	-4.6e-05 (inactive)	0.00397 (inactive)	17.9% (inactive)	15.1% (inactive)
CC(=O)NC(C)C(=O)OCC(=O)Nc1ccc(Br)cc1 (stereo not drawn)	436	6.9% (inactive)	5.5% (inactive)	112	-23.8% (inactive)	116	-0.246 (inactive)	-5.1e-06 (inactive)	0.00449 (inactive)	20% (inactive)	13.9% (inactive)
Cc1ccc(Nc2cc(-n3nc(C)cc3C)ncn2)cc1	378	5.2% (inactive)	-9.7% (inactive)	99.7	-14.1% (inactive)	101	-0.442 (inactive)	-3.4e-05 (inactive)	0.00717 (inactive)	-0.371% (inactive)	-15.8% (inactive)
CCOc1ccc(N(CC(=O)Nc2ccc(F)c(F)c2)S(=O)(=O)c2c(C)noc2C)cc1	758	-0.6% (inactive)	25.8% (inactive)	130	-35.5% (inactive)	109	-0.521 (inactive)	-4.9e-05 (inactive)	0.00774 (inactive)	13% (inactive)	30.3% (inactive)
CCc1ccccc1NC(=O)C(C#N)Cc1cccnc1 (stereo not drawn)	575	-1.5% (inactive)	2.2% (inactive)	100	-21.3% (inactive)	104	-0.51 (inactive)	-9e-07 (inactive)	0.00548 (inactive)	-6.51% (inactive)	19% (inactive)
CCOc1ccc2cc(C#N)c(SCC(=O)N3CCC(C)CC3)nc2c1	447	0.5% (inactive)	6% (inactive)	107	-92.8% (inactive)	138	-0.242 (inactive)	2.6e-06 (inactive)	0.00566 (inactive)	18.2% (inactive)	7.14% (inactive)
O=C(CN1CCN(C2CCCCC2)CC1)Nc1ccccc1-c1ccccc1	273	18.4% (inactive)	16.3% (inactive)	110	-7.3% (inactive)	105	-0.609 (inactive)	-3.4e-05 (inactive)	0.00596 (inactive)	2.95% (inactive)	24.7% (inactive)
OCCNCC(O)Cn1ccc2ccccc21 (stereo not drawn)	410	-8.2% (inactive)	-0.3% (inactive)	84.3	-53.1% (inactive)	181	-0.624 (inactive)	-5e-05 (inactive)	0.007 (inactive)	12.3% (inactive)	16.7% (inactive)
Nc1nc(Nc2ccc(Cl)cc2Cl)nc(C(F)(F)F)n1	348	0.6% (inactive)	-0.7% (inactive)	96.9	-19.5% (inactive)	105	-0.348 (inactive)	-1.8e-06 (inactive)	0.00538 (inactive)	-32.5% (inactive)	-84.9% (inactive)
CC(=O)NC1(C(F)(F)F)NC(=O)N(CC(C)C)C1=O (stereo not drawn)	359	4% (inactive)	-8.3% (inactive)	97.6	-30.2% (inactive)	101	-0.5 (inactive)	2e-05 (inactive)	0.00596 (inactive)	-14.7% (inactive)	14% (inactive)
CCOC(=O)N1CCN(Cc2cc(=O)oc3ccc4ccccc4c23)CC1	472	16.9% (inactive)	11.2% (inactive)	93.3	-64% (inactive)	113	-0.408 (inactive)	8.3e-06 (inactive)	0.0055 (inactive)	16.9% (inactive)	21.7% (inactive)
CC1Cc2nc(SCC(=O)N3CCCc4ccccc43)n(C)c(=O)c2S1 (stereo not drawn)	647	0.5% (inactive)	-0.9% (inactive)	46.7	5.3% (inactive)	118	-0.543 (inactive)	-1.5e-05 (inactive)	0.00618 (inactive)	6% (inactive)	20.4% (inactive)
CC(=O)c1cccc(NC(=O)NCc2ccccn2)c1	655	-6.1% (inactive)	-1.1% (inactive)	132	-41.1% (inactive)	119	-0.424 (inactive)	-4.2e-05 (inactive)	0.00223 (inactive)	-8.72% (inactive)	-125% (inactive)
COC(=O)CN1C(=O)C(O)(CC(=O)c2ccc(C)cc2)c2cc(Br)ccc21 (stereo not drawn)	612	2.9% (inactive)	-6% (inactive)	94.5	-49.2% (inactive)	113	-0.436 (inactive)	-4.5e-05 (inactive)	0.00497 (inactive)	4.14% (inactive)	-1.15% (inactive)
CC1(C)Cc2c(sc3c2c(=N)n(Cc2ccco2)c(=O)n3Cc2ccccc2)CO1	790	-10.7% (inactive)	12% (inactive)	101	-27.8% (inactive)	112	-0.587 (inactive)	2.3e-06 (inactive)	0.0065 (inactive)	13.1% (inactive)	23.7% (inactive)
Cc1ccc(C2CC(c3ccc(C)cc3)n3nc(N)nc3N2)cc1 (stereo not drawn)	871	2.8% (inactive)	15.1% (inactive)	95.1	-71.7% (inactive)	116	-0.613 (inactive)	-1.7e-05 (inactive)	0.00808 (inactive)	-11.6% (inactive)	0.814% (inactive)
O=C(CN(Cc1ccco1)C(=O)c1cc(=O)[nH]c2ccccc12)Nc1ccccc1Br	498	-22.4% (inactive)	11.6% (inactive)	103	10.6% (inactive)	105	-0.58 (inactive)	-4.1e-05 (inactive)	0.00457 (inactive)	16% (inactive)	16.8% (inactive)
CCCCn1c(CN(C)Cc2ccccc2)nc2c1c(=O)n(C)c(=O)n2C	227	-6.1% (inactive)	13.2% (inactive)	57	16.4% (inactive)	103	-0.605 (inactive)	-6.4e-05 (inactive)	0.00658 (inactive)	-18.7% (inactive)	-58.3% (inactive)
Cc1nnc(NC(=O)c2ccccc2F)s1	421	6% (inactive)	14.2% (inactive)	103	6.9% (inactive)	125	-0.614 (inactive)	5.1e-06 (inactive)	0.00652 (inactive)	-6.19% (inactive)	-17.6% (inactive)
OCc1nc2ccccc2n1CCCOc1ccccc1	291	-6% (inactive)	11.9% (inactive)	87	-17.2% (inactive)	96.5	-0.382 (inactive)	-5.7e-05 (inactive)	0.00561 (inactive)	-34.5% (inactive)	-119% (inactive)
O=C(OCC#CCSc1nnc(-c2ccncc2)o1)c1cccs1	513	5.2% (inactive)	-4.1% (inactive)	104	-19.4% (inactive)	102	-0.426 (inactive)	-2e-05 (inactive)	0.00642 (inactive)	1.96% (inactive)	24.8% (inactive)
